Common to all, as to assay: NCI-60 one-dose screen, 48 h (100 = growth as untreated, 0 = no growth, -100 = all killed)
The subject of one assay is HCT-15 colon. Particulars: 10 µM unless noted.
A further assay concerns HT29 colon. Particulars: 10 µM unless noted.
The subject of another assay is SNB-75 CNS. Particulars: 10 µM unless noted.
The subject of another assay is SNB-19 CNS. Particulars: 10 µM unless noted.
For a further assay, the system named is U251 CNS. Particulars: 10 µM unless noted.
A further assay deals with PC-3 prostate. Particulars: 10 µM unless noted.
The next assay has as its system SK-MEL-5 melanoma. Particulars: 10 µM unless noted.
The next assay has as its system LOX IMVI melanoma. Particulars: 10 µM unless noted.
A further assay has as its system SK-MEL-28 melanoma. Particulars: 10 µM unless noted.
Another assay has as its system SK-MEL-2 melanoma. Particulars: 10 µM unless noted.
In the next assay the test system is EKVX NSCLC. Particulars: 10 µM unless noted.
The next assay concerns SN12C renal. Particulars: 10 µM unless noted.
Another assay relates to UO-31 renal. Particulars: 10 µM unless noted.
A further assay has as its system TK-10 renal. Particulars: 10 µM unless noted.
Another assay relates to ACHN renal. Particulars: 10 µM unless noted.
For another assay, the system named is CAKI-1 renal. Particulars: 10 µM unless noted.
The next assay has as its system A498 renal. Particulars: 10 µM.
Another assay deals with HL-60(TB) leukemia. Particulars: 10 µM unless noted.
A further assay concerns CCRF-CEM leukemia. Particulars: 10 µM unless noted.
The subject of the next assay is UACC-62 melanoma. Particulars: 10 µM unless noted.

Compounds without any hit were thinned out: in the full panel of roughly 83,000, 20% have a hit.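 For each line, cells grew in 96-well plates with the test compound present at a single concentration for 48 hours.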 Values without a mark were called inactive. Calls of active or inactive are those of the source. How the source made its calls: active means growth percent below 10; inactive means the rest.

Consider `COc1ccc(/C(C)=C(\c2ccc(OCCN3CCOCC3)cc2)c2ccc(OC(=O)Cc3ccccc3)cc2)cc1`, for which the growth was 98.5% in the assay with HCT-15 colon; 92.4% in the assay on HT29 colon; 121% in the assay on SNB-75 CNS; 111% in the assay with SNB-19 CNS; 102% with U251 CNS; 94.5% with PC-3 prostate. The growth in the assay on SK-MEL-5 melanoma was 106%; in the assay with LOX IMVI melanoma, 103%; in the assay with SK-MEL-28 melanoma, 108%; with SK-MEL-2 melanoma, 96.1%; with EKVX NSCLC, 97.7%; in the assay on SN12C renal, 107%. The growth in the assay on UO-31 renal is 97%; in the assay with TK-10 renal, 108%; in the assay with ACHN renal, 101%; in the assay with CAKI-1 renal, 97.5%; in the assay on A498 renal, 108%; in the assay with HL-60(TB) leukemia, 118%. The growth with CCRF-CEM leukemia was 98.3%.
Consider `O=C1OCCC1Br` (stereo not given), for which the growth is 98.7% in the assay with HCT-15 colon; 97.3% with HT29 colon; 89.9% with SNB-75 CNS; 104% with SNB-19 CNS; 92.2% with U251 CNS; 99.5% with PC-3 prostate. Also, the growth in the assay on SK-MEL-5 melanoma is 103%; in the assay with UACC-62 melanoma it was 103%; in the assay with LOX IMVI melanoma it was 97.4%; with SK-MEL-2 melanoma, 96.5%; in the assay with SN12C renal, 103%; in the assay on UO-31 renal it was 96.4%. The growth is 104% in the assay with TK-10 renal; 102% in the assay on ACHN renal; 95% with CAKI-1 renal; 101% in the assay on A498 renal; 78.1% in the assay with HL-60(TB) leukemia.
Take `ClCCN(CCCl)c1ccc(-n2cnc3c(Cl)ncnc32)cc1`: the growth with HCT-15 colon was -26.7% (active); with HT29 colon it was 12.7%; in the assay on SNB-75 CNS, 26.1%; in the assay on SNB-19 CNS it was 79.2%; with U251 CNS it was 32.8%; in the assay with PC-3 prostate, 64.1%. Also, the growth with SK-MEL-5 melanoma was 86.3%; in the assay on UACC-62 melanoma it was 31.5%; in the assay with SK-MEL-28 melanoma it was -10.5% (active); with SK-MEL-2 melanoma, 69%; in the assay with EKVX NSCLC, 28.7%; in the assay on SN12C renal it was 47.8%. Moreover, the growth in the assay on UO-31 renal is -85.9% (active); in the assay on TK-10 renal, 84.7%; in the assay on ACHN renal, -82.1% (active); with CAKI-1 renal it was -88.2% (active); with A498 renal, 95.2%; in the assay with HL-60(TB) leukemia it was -9.68% (active). Also, the growth in the assay with CCRF-CEM leukemia was 13.1%.
For the compound `O=C1Nc2ccccc2C2c3cccn3-c3ccccc3CN12` (stereo not given), the growth was 38% in the assay with HCT-15 colon; 11.3% in the assay with HT29 colon; 21.1% in the assay on SNB-75 CNS; 73.4% in the assay on SNB-19 CNS; 14.7% in the assay on U251 CNS; 48.6% in the assay with PC-3 prostate. For the same compound, the growth was 43.1% in the assay on SK-MEL-5 melanoma; 63% in the assay on LOX IMVI melanoma; 66.6% with SK-MEL-28 melanoma; 6.54% (active) with SK-MEL-2 melanoma; 67.8% in the assay with EKVX NSCLC; 69.4% in the assay with SN12C renal. Besides, the growth was 60% with UO-31 renal; 71.8% with TK-10 renal; 81.6% with ACHN renal; 63.4% in the assay on CAKI-1 renal; 41.1% in the assay with A498 renal.
As for `CC(C)(C)C(=O)OCOP(=O)(OCOC(=O)C(C)(C)C)C1CCCN(O)C1=O` (stereo not given), the growth with HCT-15 colon was 7.4% (active); with HT29 colon, 2.01% (active); in the assay on SNB-75 CNS it was 47.6%; in the assay with SNB-19 CNS, 2.57% (active); in the assay with U251 CNS, 2.06% (active); with PC-3 prostate, 24.2%. The growth in the assay on SK-MEL-5 melanoma is -13.5% (active); in the assay with LOX IMVI melanoma, 17.6%; in the assay on SK-MEL-28 melanoma it was -23.8% (active); with SK-MEL-2 melanoma, 24.9%; in the assay on EKVX NSCLC, 19.7%; in the assay with SN12C renal, 2.67% (active). For the same compound, the growth is 5.91% (active) in the assay on UO-31 renal; 2.8% (active) in the assay with TK-10 renal; 8.69% (active) with ACHN renal; 5.9% (active) in the assay with CAKI-1 renal; -24.3% (active) in the assay with A498 renal; -21% (active) in the assay with HL-60(TB) leukemia. For the same compound, the growth in the assay with CCRF-CEM leukemia was 9.89% (active).
For the compound `COc1cc(/C=C\c2cc(OC)c(OC)c(OC)c2)cc(N/C=C\C(=O)c2cc(OC)c(OC)c(OC)c2)c1OC`, the growth in the assay with HCT-15 colon is 19.6%; with HT29 colon it was 3.93% (active); with SNB-75 CNS, -6.67% (active); in the assay on SNB-19 CNS it was 43.4%; in the assay with U251 CNS, 31%; in the assay on PC-3 prostate, 21.1%. For the same compound, the growth was 5.18% (active) with SK-MEL-5 melanoma; 16.8% in the assay on UACC-62 melanoma; 28.6% in the assay with LOX IMVI melanoma; 15.9% with SK-MEL-2 melanoma; 36.9% with SN12C renal; 22.3% with UO-31 renal. Also, the growth in the assay on TK-10 renal was 55.1%; with ACHN renal, 28.9%; in the assay with A498 renal, -12.4% (active); in the assay on CCRF-CEM leukemia, 8.89% (active).
Regarding `CNC(=O)Oc1cccc(C(F)(F)F)c1`, the growth in the assay on HCT-15 colon was 117%; with HT29 colon, 108%; in the assay with SNB-75 CNS, 113%; with SNB-19 CNS it was 103%; with U251 CNS, 114%; with PC-3 prostate, 104%. For the same compound, the growth is 105% with SK-MEL-5 melanoma; 97.7% with UACC-62 melanoma; 105% with SK-MEL-28 melanoma; 106% in the assay on SK-MEL-2 melanoma; 139% in the assay with EKVX NSCLC; 93.7% in the assay on SN12C renal. For the same compound, the growth with UO-31 renal is 96.3%; in the assay on TK-10 renal, 105%; in the assay with ACHN renal, 114%; with CAKI-1 renal, 117%; with A498 renal, 106%; in the assay on HL-60(TB) leukemia, 114%. In addition, the growth in the assay with CCRF-CEM leukemia was 90.6%.
`CC[C@H](C)[C@H](NC(=O)C12CC(NC(C)=O)(C1)C2)C(=O)N(C)[C@H](C[C@@H](OC(C)=O)c1nc(C(=O)N[C@@H](Cc2ccccc2)C[C@H](C)C(=O)OC)cs1)C(C)C`: the growth with HCT-15 colon was 29.3%; with HT29 colon, 5.65% (active); in the assay on SNB-75 CNS it was 44.8%; in the assay on SNB-19 CNS, 50.9%; with U251 CNS, 11.6%; in the assay on PC-3 prostate it was 15.4%. Moreover, the growth is -6.58% (active) in the assay with SK-MEL-5 melanoma; 16.5% in the assay on LOX IMVI melanoma; 61% in the assay on SK-MEL-28 melanoma; 48.8% with SK-MEL-2 melanoma; 38.3% in the assay with EKVX NSCLC; 30.9% in the assay with SN12C renal. The growth is 59% with UO-31 renal; 50.4% in the assay on TK-10 renal; 43.8% in the assay on ACHN renal; 63.5% in the assay with CAKI-1 renal; -14.8% (active) with A498 renal; -10.1% (active) in the assay on HL-60(TB) leukemia. The growth in the assay with CCRF-CEM leukemia was 12.2%.

For the origin of these results see PubChem BioAssay (NCI).
